The list is not random: actives were taken first. Their share in the collection is about 4.5%.
SKOV3 invasion: Primary qHTS assay for Inhibitors of ovarian cancer metastasis using an organotypic tumor microenvironment (TME) model. AID 1963576, 2024. 46,000 compounds, 0.1% hits. Potency, µM (series often up to 45.8 µM), for the others: at the highest dose activity change, negative = inhibition, usual class: inhibitors. SKOV3ip1-GFP adhesion/invasion on 3D omental model, fluorescence;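 also: potency is read from the fitted curve at half-maximal effect; plate controls were DMSO wells for no effect and tomatine positive control wells for full effect; nearly all actives have a fitted effect of over 65% in size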
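qHTS, 4-pt dose (0.36-46 umol/L); SKOV3ip1-GFP, 1,200 cells/well, no FBS; primary omental fibroblast/mesothelial co-culture 48 h pre-grown; 2 h RT + 16 h 37 C; PBS wash, 4% PFA; GFP count 488/509 nm.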
GPR32 ag: qHTS for Agonists of Human Resolvin D1 Receptor DRV1; activation, % at 76.9 µM; AID 1346428, 2018; 48,000 compounds, 2.5% hits; Probable G-protein coupled receptor 32 (Homo sapiens), O75388; CHO-K1 GPR32 beta-arrestin PathHunter luminescence, 90 min; zero percent set by DMSO-only wells;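 active = activation of at least 60% and not above a set upper limit, about 1 call in 100 departs from these limits; inconclusive = activation of 40% to 60%, or above that upper limit; inactive = activation under 40%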; also: 0% is about no effect
Target sequence (O75388 whole entry, looked up): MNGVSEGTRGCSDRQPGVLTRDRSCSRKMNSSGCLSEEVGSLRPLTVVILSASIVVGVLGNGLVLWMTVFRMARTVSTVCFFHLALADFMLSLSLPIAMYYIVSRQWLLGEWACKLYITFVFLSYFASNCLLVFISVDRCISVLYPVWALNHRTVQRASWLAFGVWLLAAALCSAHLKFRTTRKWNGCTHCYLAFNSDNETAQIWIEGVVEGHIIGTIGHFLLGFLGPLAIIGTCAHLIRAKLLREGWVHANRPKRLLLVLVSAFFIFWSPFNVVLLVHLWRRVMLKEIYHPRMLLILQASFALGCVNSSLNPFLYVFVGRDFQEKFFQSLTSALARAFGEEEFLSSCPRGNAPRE
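Luminescent readout of beta-Gal complementation quantifies ligand-induced beta-arrestin association with GPR32 in CHO-K1 cells; 90 min compound incubation at 37 °C, detection 1 h at room temperature.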
HTT-AS promoter: Primary qHTS for Identification of Small Molecule Activators of Huntingtin-Antisense Promoter Activity; HEK293 HTT-AS promoter firefly luciferase reporter, 24 h; response scale: percent change from vehicle, -100% = no light; Potency, µM (highest dose often 57.5 µM), for inactives: top-dose activity change, positive = activation, usual class: activators; 48,000 compounds, 0.24% hits; AID 1508624, 2021; also: potency is read from the fitted curve at half-maximal effect; nearly all actives have a fitted effect of over 55% in size
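HEK293 cells carrying firefly luciferase reporters were seeded at 2,500 per well in Opti-MEM and cultured for 24 h. They were then treated with compounds at up to 57.5 uM final for 24 h at 37 degrees C before Dual-Glo luminescence readout.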
HTT promoter inh: Primary qHTS for Identification of Small Molecule Inhibitors of Huntingtin Promoter Activity; HEK293 HTT promoter firefly luciferase reporter, 24 h; 48,000 compounds, 0.93% hits; Potency, µM (doses to about 57.5 µM), inactives show at the top dose activity change, negative = inhibition, most hits filed as inhibitors; also: potency is read from the fitted curve at half-maximal effect; nearly all actives have a fitted effect of over 50% in size
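HEK293 luciferase promoter-reporter cells (2,500/well) plated 24 h, then compounds added at up to 57.5 uM final for 24 h at 37 °C. Firefly luminescence by Dual-Glo, normalized to vehicle (0%) and zero RLU (-100%).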
NTMT1 inhibitor: Primary qHTS for Inhibitors of N-terminal methyltransferase 1 (NTMT1): MTaseGlo Assay | Potency, µM (doses to about 114 µM), inactives show at the top dose activity change, negative = inhibition, actives largely listed as inhibitors | N-terminal Xaa-Pro-Lys N-methyltransferase 1 (Homo sapiens), Q9BV86 | AID 1645870, 2021 | 59,000 compounds, 2.5% hits | NTMT1 MTase-Glo SAH luminescence, purified enzyme;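 also: potency is read from the fitted curve at half-maximal effect; plate controls were DMSO vehicle for no effect and no enzyme for full effect; nearly all actives have a fitted effect of over 65% in size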
Target sequence (Q9BV86 whole entry, looked up): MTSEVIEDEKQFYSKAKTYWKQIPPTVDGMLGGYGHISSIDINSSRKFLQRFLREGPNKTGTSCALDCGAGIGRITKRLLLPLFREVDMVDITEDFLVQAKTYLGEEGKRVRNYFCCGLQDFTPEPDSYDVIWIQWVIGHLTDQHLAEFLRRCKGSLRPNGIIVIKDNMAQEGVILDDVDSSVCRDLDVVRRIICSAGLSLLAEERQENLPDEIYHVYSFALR
* = called active by the depositor; i = inactive; u = inconclusive; x = no result shown; ! = a repeat was not active; [ ] = remark or other dose. Unless noted, calls follow the shape of the dose curve; as a rule, active = well fitted curve in the direction sought with a large enough effect; inconclusive = small, poorly fitted or top-dose-only effect, or another doubt; inactive = no such curve, though single readings can be large; an effect the other way counts as inactive or inconclusive.

SMILES | SKOV3 invasion | GPR32 ag | HTT-AS promoter | HTT promoter inh | NTMT1 inhibitor
Cc1noc(C)c1-c1ccc2ncnc(NCc3ccccc3F)c2c1 | x | x | x | x | -15%
CCC(Oc1ccccc1F)C(=O)Nc1cc(-c2ccccc2)no1 (stereo not given) | 1% | -24 | 13% | -9% | 8%
COC(=O)c1ccc2c(c1)N(CC(=O)Nc1cccc(C(F)(F)F)c1)C(=O)c1ccccc1S2 | 7% | 107* | -15% | -21% | 17%
O=C(Nc1noc2ccccc12)c1cccc(F)c1 | 5% | -16 | 2µM* | 67% | u
Cc1ccc(C2C=C(c3ccc(F)cc3)Nc3nc(CCCO)nn32)cc1 (stereo not given) | 16% | -12 | -11% | -14% | -9%
Cc1cccc(C(=O)Nc2nnc(S(=O)(=O)N3CCCc4ccccc43)s2)c1 | 3% | 48 | -69% | u | 17%
O=C(CCC1N=C2c3ccccc3N=C(SCc3ccccc3Cl)N2C1=O)NCc1cccs1 (stereo not given) | 8% | -22 | -23% | -12% | 5%
Cc1ccc(NC(=O)CCNS(=O)(=O)c2cccc3nsnc23)cc1 | -1% | -25 | -7% | -1% | 11%
Cc1ccc(NCc2cccn2-c2nnc(N3CCC(C(=O)NCc4ccc(OC(C)C)cc4)CC3)s2)cc1 | -10% | -26 | -43% | 28µM* | 18%
COc1cc2c(-c3ccccc3O)nc3c(c(C)nn3-c3ccccc3)c2cc1OC | -2% | -23 | x | x | x
CCc1ccc(NC(=O)C2CCN(c3nnc(-n4c(C)ccc4C)s3)CC2)cc1 | -9% | -22 | -19% | -27% | 1%
Cc1ccc(C2C=C(c3ccc(Cl)cc3)Nc3nc(NS(=O)(=O)c4ccccc4)nn32)cc1 (stereo not given) | i | 73* | -17% | -11% | 3%
CCCCCCCC/C=C\CCCCCCCC(=O)NCc1ccc(O)c(OC)c1 | x | 75*! | -9% | -2% | -1%[57.5 µM]
COc1ccc2c(c1)C(C(=O)N(Cc1ccc(N(C)C)cc1)c1ccc(C(C)C)cc1)CCC2 (stereo not given) | x | x | x | x | -16%[57.5 µM]
Cc1cccc(C(=O)Nc2ccc(N3CC=C(c4ccccc4C)CC3)c(C(=O)O)c2)c1 | 2% | 10 | 8% | 1% | 40µM*
O=C(c1ccc(F)cc1)C1CCN(CCn2c(=O)[nH]c3ccccc3c2=O)CC1 | -12% | 82*! | -8% | -3% | u
Cc1cccc(C(=O)Nc2nnc(S(=O)(=O)N3CCC(C)CC3)s2)c1 | 1% | 69* | -12% | -11% | 4%
COc1ccc(OC)c(NC(=O)Cn2ccn(-c3ccc(OC)c(OC)c3)c(=O)c2=O)c1 | 7% | 7 | -1% | -18% | -8%
Cc1ccc(CN2CCC(CNc3ncnc4onc(-c5ccc(F)cc5)c34)CC2)cc1 | 1% | 32 | -19% | -21% | 79µM*
O=C1Cc2cc(S(=O)(=O)N3CCN(c4ccc(CO)cc4)CC3)ccc2N1 | x | x | x | x | 50µM*
C=C1c2cccc(O)c2C(O)=C2C(=O)[C@@]3(O)C(O)=C(C(N)=O)C(=O)[C@@H](N(C)C)[C@@H]3[C@@H](O)[C@H]12 | -4% | x | -54% | u | 13µM*
COc1ccccc1C1c2c(-c3ccc(Cl)cc3)n[nH]c2C(=O)N1c1ccc(C)cc1 (stereo not given) | -8% | -21 | -35% | u | 16%
COc1ccc(CNC(=O)c2cc3c(-c4ccccc4F)nn(C)c3s2)cc1 | 10% | -5 | -29% | u | 0%
COc1ccc(CNC(=O)Nc2ccc3c(c2)N(C)C(=O)c2ccccc2S3)cc1OC | i | -9 | -29% | u | -2%
O=C(Nc1nc2cccc(-c3ccc(CN4CCS(=O)(=O)CC4)cc3)n2n1)C1CC1 | 15% | x | 24µM* | 25% | 4%
SMILES | SKOV3 invasion | GPR32 ag | HTT-AS promoter | HTT promoter inh | NTMT1 inhibitor
COc1cccc(CNCCSc2nnnn2C)c1OCc1ccc(F)cc1 | i | 81* | -20% | -7% | -2%
Cc1cccc(C(=O)Nc2nnc(SCc3cc(=O)n4cccc(C)c4n3)s2)c1 | i | -4 | -3% | 6% | -28%
COc1ccccc1CNC(=O)c1cc(Sc2cccc(Cl)c2)nc2ccccc12 | -12% | -33 | -31% | u | -9%
COc1cccc(CNC(=O)CCCn2c(=O)c3cccn3c3cccnc32)c1OC | 8% | -22 | -1% | 11% | 5%
COc1ccc(-c2cc(C(C)=O)c(C)n2CCC(=O)Nc2cc(Cl)ccc2C)cc1 | -4% | -21 | -37% | -42% | 89µM*
CCOC(=O)Cc1ccc(NC(=O)n2ncc3cc(Cl)ccc32)cc1 | -8% | 8 | -91% | 0.25µM* | -19%
CSc1ccc(Cn2nnc(C(=O)Nc3ccc(C)cc3Cl)c2N)cc1 | i | 99* | -27% | 4% | -2%
Cc1ccc(CN2CCc3nc(Nc4ccc5c(c4)OCCO5)ncc3C2)cc1 | i | 29 | -2% | -12% | 3%
Cc1nc2sc(C(N)=O)c(N)c2c(-c2ccc(Br)cc2)c1C(=O)Nc1ccc(Cl)cc1 | u | 88* | -49% | u | -20%
CCc1ccc(NC(=O)Cn2c(=O)oc3cc(S(=O)(=O)NCc4ccccc4)ccc32)cc1 | -3% | 73* | -38% | u | 3%
CC(C)OC(=O)C(C(=O)OC(C)C)=C1SC=CS1 | 1% | 73* | -6% | 8% | u
COc1ccc(N2CCN(C(=O)c3cc4c(=O)n(Cc5cccnc5)ccc4nc3C)CC2)cc1 | 6% | -12 | -11% | -16% | -1%
Cc1ccc(C)n1-c1cccc(C(=O)O)c1 | x | x | x | x | 2.2µM*
CCOc1ccc(-c2nc(CSCC(=O)N3CCN(c4cccc(C(F)(F)F)c4)CC3)c(C)o2)cc1 | u | -25 | -52% | 16µM* | -14%
COc1ccccc1-c1nc(SCC(=O)c2ccccc2)n[nH]1 | -3% | u | 14% | 7% | -11%
COc1cccc(NC(=O)Cn2nc3c4ccccc4n(Cc4cccc(F)c4)cc-3c2=O)c1 | -8% | 5 | -39% | -19% | -21%
O=C(NCc1ccc(Cl)cc1)C1CCC(CNS(=O)(=O)c2ccccc2)CC1 (stereo not given) | -1% | 83* | -24% | -26% | -24%
Cc1ccc(CNc2c(C)c(C)nc3nncn23)cc1 | -4% | u | -52% | u | 0%
CCS(=O)(=O)c1ncc(Cl)c(C(=O)N(Cc2ccccc2)Cc2ccco2)n1 | i | -8 | -94% | 35µM* | -2%
Cc1ccc(C2NC(=O)c3n[nH]c(-c4cccs4)c32)cc1 (stereo not given) | -22% | 120* | -19% | -16% | -19%

Source: PubChem
